GALK inh: inhibitors of human galactokinase; actives 0.007% (n = 270,000); Purified GALK, Kinase-Glo residual ATP luminescence; P51570; Potency, µM (series often up to 57.5 µM), inactives show top-dose activity change, negative = inhibition, actives largely listed as inhibitors; further: on the % scale 0 is the no-effect control and ±100 the full control effect
Target sequence (P51570 whole entry, looked up): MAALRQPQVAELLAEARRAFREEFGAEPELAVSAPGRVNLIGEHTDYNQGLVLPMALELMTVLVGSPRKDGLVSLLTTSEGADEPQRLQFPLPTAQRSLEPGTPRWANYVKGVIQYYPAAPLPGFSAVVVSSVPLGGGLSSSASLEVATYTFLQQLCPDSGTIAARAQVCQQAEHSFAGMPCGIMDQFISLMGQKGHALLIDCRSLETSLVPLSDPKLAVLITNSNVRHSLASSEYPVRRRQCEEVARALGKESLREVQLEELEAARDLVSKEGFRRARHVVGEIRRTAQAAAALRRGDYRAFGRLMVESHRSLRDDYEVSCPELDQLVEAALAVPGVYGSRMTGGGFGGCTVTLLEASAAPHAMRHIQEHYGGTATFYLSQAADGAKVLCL
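Human GALK (5 nM) with 35 uM ATP and 100 uM galactose in 20 mM HEPES pH 8.0, 5 mM MgCl2, 60 mM NaCl, 1 mM DTT, 0.01% BSA. After 1 h at room temperature, leftover ATP was read by Kinase-Glo Plus luminescence.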
TrxR1 substrate: substrates of rat thioredoxin reductase 1; actives 0.01% (n = 390,000); O89049; purified TrxR1 substrate turnover, NADPH consumption readout; Potency, µM (doses to about 114 µM), for inactives: at the top dose activity change, negative = substrate turnover; AID 588456; further: on the % scale 0 is the no-effect control and ±100 the full control effect; nearly all actives have a fitted effect of over 50% in size
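Rat TrxR1, dispensed at 90 nM, was prereduced with 400 uM NADPH (final) for 5 min at ~22 deg C, then incubated with compound 15 min before 400 uM selenite. A first-read NADPH fluorescence drop versus no-compound background flagged substrates.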
Nrf2 inh: blocks Nrf2 signaling | A549 ARE-Fluc reporter, luciferase luminescence, 18-24 h | AID 504444 | Potency, µM (series often up to 46 µM), inactives show at the top dose activity change, negative = inhibition, hits mostly inhibitors | actives 2.1% (n = 360,000); further: on the % scale 0 is the no-effect control and ±100 the full control effect; nearly all actives have a fitted effect of over 60% in size
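Nrf2 activity is the BugLite luminescence, read 15 min after reagent at room temperature, following CellTiter-Fluor cytotoxicity readout (30 min, 37C). Compound titrations were applied for 18-24 h to 5000 A549 ARE_Fluc cells/well in 5% FBS OPTI-MEM.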
A549 viability: kills or reduces viability of A549 cells in Nrf2 counter-screen; Potency, µM (top dose mostly 46 µM), inactives show at the top dose activity change, negative = cytotoxicity, usual class: inhibitors; A549 ARE-Fluc cells, CellTiter-Fluor viability, 18-24 h; actives 0.16% (n = 390,000); further: on the % scale 0 is the no-effect control and ±100 the full control effect
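A549 ARE_Fluc cells in 5% FBS OPTI-MEM were exposed to compounds in concentration-response for 18-24 h at 37 deg C. Viability was read by CellTiter-Fluor fluorescence (Ex 405/Em 525) after 30 min, before the luciferase read.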
rTrxR1 inhibitor: rat TrxR1 inhibition. recombinant rTrxR1, NADPH fluorescence consumption, selenite substrate. actives 1% (n = 390,000). O89049. Potency, µM (titrated, usually from 114 µM), inactives show top-dose activity change, negative = inhibition, usual class: inhibitors; further: on the % scale 0 is the no-effect control and ±100 the full control effect; nearly all actives have a fitted effect of over 65% in size
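Rat TrxR1 (90 nM in the dispensed reagent) was pre-reduced with 400 uM NADPH for 5 min at room temperature, then incubated with compound for 15 min. After 400 uM selenite was added, NADPH fluorescence (Ex 340/Em 450 nm) was followed for 8 min.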
Nrf2 activator: activates Nrf2 signaling; actives 0.31% (n = 410,000); Potency, µM (top dose mostly 46.1 µM), inactives show top-dose activation, usual class: activators; AREc32 ARE-luciferase reporter (MCF7-derived line), luminescence, 24 h; further: % of control where 0% means no effect; nearly all actives have a fitted effect of over 65% in size
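Nrf2 activation is followed as ARE-luciferase induction in the AREc32 line after one day of compound treatment; luminescence is read with Steady-Glo.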
Numbers without * were called inactive; ? = inconclusive; nt = no result shown; [ ] = dose if it differs, or a comment. An excerpt weighted towards active compounds, which were near 3% of everything screened. The call rests on the fitted dose curve; in most records, active means well fitted curve in the direction sought with a large enough effect; inconclusive means small, poorly fitted or top-dose-only effect, or another doubt; inactive means no such curve, though single readings can be large; an effect the other way counts as inactive or inconclusive. Potency means the concentration at half of the fitted maximal effect.

SMILES | GALK inh | TrxR1 substrate | Nrf2 inh | A549 viability | rTrxR1 inhibitor | Nrf2 activator
CN(C)c1ccc(N2C(=O)CC(Sc3ccccc3C(=O)O)C2=O)cc1 (centres undefined) | nt | -9% | 2% | 2% | 79µM* | 1%[9.22 µM]
COc1cc(NC(=O)C2=C(C)Nc3nnnn3C2c2ccc(SC)cc2)c(OC)cc1Cl (centres undefined) | nt | -3% | -13% | 1% | 3% | 0%
Cc1ccc(C)c(/C=N/Nc2ccccn2)c1 | 0% | -13% | ? | 1% | 11%[57.1 µM] | 8.9µM*
Cc1ccccc1OCC(=O)Nc1ccc(N2CCN(C(=O)c3ccco3)CC2)cc1 | 5% | -6% | 15µM* | -23% | 2%[57.1 µM] | 3%
CN(C(=O)c1cccc(NC(=O)Cc2ccc([N+](=O)[O-])cc2)c1)C1CC1 | nt | 6%[57.1 µM] | 21µM* | -6% | 4%[57.1 µM] | 3%
Clc1ccc(C2=CC(c3ccco3)n3ncnc3N2)cc1 (centres undefined) | 3% | 34% | 16% | ? | ? | ?
Cc1nc(-c2ccccc2OC(F)(F)F)[nH]c(=O)c1Cl | 0% | 5%[57.1 µM] | -6% | -1% | -1%[57.1 µM] | 0%
Cc1ccc(NC(=O)Cn2cc(S(=O)(=O)N3CCCC3)c(S(=O)(=O)N3CCCC3)c2)cc1F | nt | -12% | -30% | 1% | 5% | 0%
CCc1ccc(NC(=O)c2ccc3c(=O)n4c(nc3c2)CCCCC4)cc1 | -2% | 6% | ? | -19% | 53% | 0%
CC(C)(C)CC(C)(C)N=C1Nc2ccc([N+](=O)[O-])cc2N[C@]12C[C@H]1CCCC(=O)N3CC[C@@H](C2)[C@@H]13 | nt | -13% | nt | nt | -10% | nt
Cc1cc(N)ccc1N1CCCC1 | -4% | -2% | 14% | -7% | 13µM* | -1%
COc1ccccc1C(OC(=O)c1cccs1)C(=O)NCc1ccco1 (centres undefined) | 4% | 4% | 15% | -2% | 16µM* | 16%
CC1CCN(S(=O)(=O)c2ccc3nc(Nc4cccc(F)c4)ccc3c2)CC1 | nt | 18%[57.1 µM] | 21µM* | ? | 15%[57.1 µM] | 0%
O=C(CSc1nnc(-c2cccnc2)o1)c1cc2ccccc2oc1=O | -2% | 9%[57.1 µM] | nt | -1% | -9%[57.1 µM] | 7.1µM*
Cc1ccc(Cn2ncc3c(N4CCN(c5ccc(C)cc5)CC4)ncnc32)cc1 | 1% | 5% | ? | -8% | 6% | 0%
CNC(=O)COc1ccccc1C(=O)Nc1ccc2c(c1)oc1ccccc12 | 3% | 118% | 7.3µM* | 2% | 44% | -2%
O=C(Nc1cc(-c2ccc(F)c(F)c2)no1)c1ccccc1F | nt | -12% | ? | 9% | -21% | 6%
CNc1cccccc1=S | 0% | -2% | 2% | -14% | 7.9µM* | 0%
O=C1CN(C(=O)c2ccc(S(=O)(=O)N3CCCCC3)cc2)C(c2ccc(F)cc2)c2cc(F)ccc2N1 (centres undefined) | nt | 3% | -17%[9.27 µM] | 2% | 30% | 4%
N#CC1=C(SCC(=O)NC2CC2)NC(=O)C(C#N)C12CCCCC2 (centres undefined) | 1% | 2% | -10% | 0%[1.84 µM] | 0% | 0%
CCOc1c(Cl)cc(CNC(C)(C)CC(C)(C)C)cc1OC | -3% | 12% | nt | 3% | 22% | 5%
CCc1c2c(nc3ccc4c(c13)OCCO4)-c1nc3ccccc3c(=O)n1C2 | nt | 18% | 0.26µM* | 3% | 13% | nt
COc1ccc(C2C3=C(N=CN(CCN4CCOCC4)C3N)Oc3ccccc32)cc1OC (centres undefined) | nt | nt | 8% | -1% | nt | nt
CCOC(=O)/C(=C/c1ccc(OC(=O)c2ccccc2)cc1)C(C)=O | nt | 0% | -9% | 4% | 14µM* | 3%
COc1ccc(NC(=O)CN(C)S(=O)(=O)c2ccc3nc(C)sc3c2)cc1Cl | nt | -1% | ? | -3% | 3% | 5%
SMILES | GALK inh | TrxR1 substrate | Nrf2 inh | A549 viability | rTrxR1 inhibitor | Nrf2 activator
COc1ccc(S(=O)(=O)c2cc3cc(C(C)(C)C)cc(O)c3oc2=O)cc1 | nt | -4% | ? | 3% | 23% | 16µM*
CCN(Cc1ccncc1)Cc1c(O)ccc2ccccc12 | 9% | 12%[57.1 µM] | 16% | 8% | 5µM* | 14%
CCc1nnc(NC(=O)c2nc(Cl)ccc2Cl)s1 | -6% | 10% | 14% | 7% | 39% | ?
CCOc1ccccc1-c1nnc2n1N=C(c1ccc(OC)cc1)CS2 | nt | nt | ? | -6% | nt | nt
CC1CN(C(=O)Nc2ccc(C(=O)NCc3cccc(F)c3)cc2)c2ccccc2S1 (centres undefined) | nt | 38% | -21% | -1% | 19% | 3%
COC(=O)c1cc2c(n1S(=O)(=O)c1ccc(C)cc1)C(=O)C(=O)c1[nH]cc(C(=O)OCc3ccccc3)c1-2 | nt | -5%[11.4 µM] | 4.1µM* | 4.1µM* | -5%[11.4 µM] | -2%
COc1ccc(C2c3[nH]c4ccc(OC)cc4c3CCN2C(=O)Nc2ccccc2)cc1 (centres undefined) | nt | 7% | 15µM* | ? | 38% | 0%
Cc1cc(N2CCN(S(=O)(=O)c3ccccc3)CC2)c2ccccc2n1 | 1% | -1% | 21µM* | -17% | -5% | 0%
Cc1ccc(-c2nn3c(-c4ccccc4C)nnc3c3ccccc23)cc1 | nt | 19% | ? | -13% | 30% | 7%
O=C(CCCN1C(=O)/C(=C/c2ccco2)SC1=S)Nc1ccccc1C(=O)O | -1% | 4%[57.1 µM] | -11% | -20% | ? | ?
N/C(=N\OC(=O)c1cccc(Br)c1)c1ccc(Br)cc1 | -2% | -9% | 26% | 0% | -2% | ?
COc1ccc(-c2onc(C)c2C)cc1S(=O)(=O)N(C)Cc1ccccc1 | nt | -3%[57.1 µM] | 18µM* | 0% | 14%[57.1 µM] | 1%
O=C(N/N=C/c1ccc(O)cc1O)c1ccncc1 | nt | -5% | 12µM* | -17% | 5% | -1%
CCn1c(=O)c2cc(C(=O)NCCOC)sc2c2ccccc21 | -1% | 78% | 21µM* | 4% | -13% | 0%
Cc1cc(O)c(C(c2ccc(F)cc2)N2CCN(c3ccccc3)CC2)c(=O)n1Cc1ccco1 (centres undefined) | nt | 5%[57.1 µM] | nt | 19% | ? | 0%
CN(C(=O)CSc1nnc(-c2ccccc2F)o1)c1ccccc1 | nt | -6% | ? | 4% | 0% | 4%
CCSc1ncc(Cl)c(C(=O)Nc2ccccc2OC)n1 | -7% | 4% | -6% | 2% | 23% | 13%
Cc1ccc(/C=C/C(=O)OCC(=O)NC(C)c2ccccc2)o1 (centres undefined) | nt | -8% | 20% | -2% | 50µM* | 8%
